# Measured values from PubChem BioAssay (NCATS).
# A number with no mark means an inactive call. Inconclusive results are not listed. Calls of active or inactive are those of the source. Unless noted, calls follow the shape of the full dose curve.
# Legend:
# [1] = AP1 Signaling Pathway (AID 357; active = well fitted curve in either direction with a large enough effect, not every such curve was filed as active;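 also: ME-180 reporter cells stimulated with EGF at its EC50 level; % is scaled to controls: 0 for no effect and ±100 for the full control effect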)
# Outline: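 Titration-series screen for positive or negative modulators of EC50 EGF-induced signaling in ME-180 cells carrying an AP-1-driven beta-lactamase reporter. After 5 hours at 37 degrees Celsius, CCF4 460nm/530nm emission ratio gave %Activity; AC50 values derived.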
# [2] = Stat Signaling Pathway (AID 446; active = well fitted curve in either direction with a large enough effect, not every such curve was filed as active;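 also: ME-180 cervical cancer cells given 40 pM IL-6 alongside compound; SIE-controlled beta-lactamase reporter measured as 460/530 nm FRET emission ratio; % is scaled to controls: 0 for no effect and ±100 for the full control effect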); conditions: ME-180 (cervical carcinoma) SIE beta-lactamase reporter, IL-6 stimulated, 5 h; at 38 µM (top of the series) unless noted
# Outline: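 IL-6/STAT signaling read in ME-180 cells via an SIE beta-lactamase reporter. Stimulus was 40 pM IL-6 (its AC50) for 5 hrs, so both activation and inhibition register.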
# [3] = molecular target: Glucocorticoid receptor (Homo sapiens) (UniProt P04150); assay: GR-GFP Redistribution (AID 450;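 active = compounds whose dose series gives a full or clear partial fitted curve of increased nuclear translocation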; also: potency is read from the fitted curve at half-maximal effect); conditions: U2OS GR-GFP nuclear translocation, laser cytometry, 2 h
# [4] = molecular target: Glucocorticoid receptor (Homo sapiens) (UniProt P04150); assay: GR-EFC Redistribution (AID 451); conditions: CHO-K1 GR-EFC translocation, beta-gal luminescence, 2 h; also: potency is read from the fitted curve at half-maximal effect
# Outline: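 Translocation of GR-ED fusion to nuclear EA restores b-gal, read by luminescence after 1 h room-temperature detection. Engineered CHO-K1 biosensor cells, 1,000/well, exposed 2 h at 37 C to titrations up to 46 uM final.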
# [5] = molecular target: Cytochrome P450 1A2 (Homo sapiens) (UniProt P05177); assay: p450-cyp1a2 (AID 410); also: potency is read from the fitted curve at half-maximal effect;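 as to activity change, negative = inhibition: -100% = full effect of reference inhibitor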
# Outline: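 Luminescent readout of luciferin formed from Luciferin-ME by human CYP1A2; data normalized against complete inhibition by 57 uM furafylline. Enzyme 20nM, substrate 100uM at Km, 100mM KPO4 buffer, 60 min reaction at room temperature.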
# [6] = NFAT Signaling Pathway (AID 444; active = well fitted curve in either direction with a large enough effect, not every such curve was filed as active;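 also: carbachol stimulus at about its EC50 of 1 µM final; % is scaled to controls: 0 for no effect and ±100 for the full control effect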); conditions: Jurkat NFAT-bla M1, carbachol, beta-lactamase ratio, 5 h; at 38 µM (top of the series) unless noted
# Outline: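 Read-out: CCF4 FRET ratio (460 nm/530 nm) after 1 h RT dye loading, used for %activity and AC50 from titration series. Cells: Jurkat NFAT-β-lactamase/M1 line, treated with compound plus 1 uM carbachol for 5 h, 37 °C.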
# [7] = molecular target: Mitogen-activated protein kinase 10 (Mus musculus) (UniProt Q61831); assay: JNK3 AlphaScreen Assay (AID 530; active = well fitted curve in either direction with a large enough effect, not every such curve was filed as active;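 also: kinase came from lysate of stimulated human HepG2 cells; signal reports phosphorylation of biotinylated GST-cJun 1-79 at Ser73 with 10 µM ATP; % is scaled to controls: 0 for no effect and ±100 for the full control effect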)
# Outline: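 Compound titrations were preincubated 15 minutes at room temperature with substrate, antibody and pre-activated JNK3-containing HepG2 lysate. Reactions were started with 10 uM ATP and stopped with EDTA-containing bead buffer for AlphaScreen detection.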
# [8] = Cell Viability - BJ (AID 421); conditions: BJ fibroblast viability, qHTS;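 also: potency is read from the fitted curve at half-maximal effect; cells exposed to compound for 40 hours at 37 °C before readout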
# Outline: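 Quantitative HTS: ATP depletion in BJ cells after 40 hr compound exposure in complete culture medium, detected with CellTiter-Glo; AC50 from standard Hill fits.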
# [9] = Cell Viability - Jurkat (AID 426;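 active = dose-dependent loss of cell ATP signal giving a full or clear fitted curve, ranked by lower potency value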; also: potency is read from the fitted curve at half-maximal effect); conditions: qHTS
# Outline: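 qHTS, 1536-well; Jurkat E6-1, 5000 cells/well, complete medium; cpd 40 hr, 37 °C; CellTiter-Glo 20 min RT; luminescence. AC50 by Hill fit.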
# [10] = Cell Viability - Hek293 (AID 427;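 active = compounds whose dose-response curve shows a full or clear partial loss of cell viability, called from curve shape rather than a numeric limit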;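 also: potency is read from the fitted curve at half-maximal effect; cells exposed to compound for 40 hours at 37 °C before reading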); conditions: qHTS
# Outline: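 AC50 values derive from Hill-modelled concentration-response of ATP-based luminescence, normalized between DMSO-only and 100 uM tamoxifen controls. Cells were exposed in complete culture medium for 40 hr at 37 °C before detection.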
# [11] = Cell Viability - HepG2 (AID 433); conditions: qHTS;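 also: potency is read from the fitted curve at half-maximal effect; potency for ATP loss meaning cytotoxicity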
# Outline: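 Read-out is luciferase-based quantitation of cellular ATP as a measure of viable HepG2 cells after 40 h treatment at 37 °C. Signal decrease is scaled between DMSO-only and 100 uM tamoxifen controls, with AC50 fitted by the Hill equation.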
# [12] = Cell Viability - MRC5 (AID 434); conditions: MRC5 lung fibroblast viability, qHTS;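 also: potency is read from the fitted curve at half-maximal effect; potency reflects cytotoxicity seen as loss of intracellular ATP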
# Outline: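 qHTS cytotoxicity in human lung fibroblast MRC5 cells; 40 hr treatment, 37 °C; cellular ATP by luciferase luminescence; DMSO = 0%, 100 uM tamoxifen = 100% inhibition; Hill-fit AC50.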
# [13] = Cell Viability - SK-N-SH (AID 435); conditions: SK-N-SH neuroblastoma cell viability qHTS;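 also: potency is read from the fitted curve at half-maximal effect; compound exposure lasted 40 h at 37 °C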
# Outline: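 Luminescent ATP signal served as the viability read-out after 40 hours of compound treatment of human neuroblastoma SK-N-SH cells. Concentration-response data, scaled between DMSO and 100 uM tamoxifen, gave AC50 values by standard Hill modeling.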
# [14] = Cell Viability - N2a (AID 540; active = well fitted curve in the direction sought with a large enough effect; an effect the other way counts as inactive or inconclusive;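 also: plate controls were DMSO alone for no effect and tamoxifen control for full effect; nearly all actives have a fitted effect of over 45% in size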); conditions: N2a mouse neuroblastoma cell viability; activity change, negative = cytotoxicity: at 92.2 µM (top of the series)
# Outline: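 Luminescent ATP signal (CellTiter-Glo, 20 min at room temperature) served as the viability read-out after N2a cells were treated with compounds for 40 hours at 37 °C. Concentration-response data were fitted to the Hill equation for AC50.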
# [15] = Cell Viability - NIH 3T3 (AID 541; active = well fitted curve in the direction sought with a large enough effect; an effect the other way counts as inactive or inconclusive;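 also: plate controls were DMSO alone for no effect and tamoxifen positive control for full effect; nearly all actives have a fitted effect of over 25% in size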); conditions: NIH 3T3 cell viability, qHTS; activity change, negative = cytotoxicity: at 92.2 µM (top of the series)
# Outline: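 Luminescent ATP signal (CellTiter-Glo) served as the viability read-out after NIH 3T3 cells were exposed to compounds over a concentration range for 40 hr at 37 °C. Hill-equation modelling of concentration-response data gave AC50.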
# [16] = Cell Viability - HUV-EC-C (AID 542; active = well fitted curve in the direction sought with a large enough effect; an effect the other way counts as inactive or inconclusive; also: % is scaled to controls: 0 for no effect and ±100 for the full control effect; nearly all actives have a fitted effect of over 35% in size)
# Outline: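 qHTS cytotoxicity: HUV-EC-C, 1000 cells/well, 5 hr settle, compound 40 hr 37 °C, CellTiter-Glo, luminescence. AC50 via Hill equation.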
# [17] = Cell Viability - SH-SY5Y (AID 544; active = well fitted curve in the direction sought with a large enough effect; an effect the other way counts as inactive or inconclusive; also: nearly all actives have a fitted effect of over 55% in size; also: potency is read from the fitted curve at half-maximal effect)
# Outline: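 Luminescent ATP read-out (CellTiter-Glo) measures loss of viable SH-SY5Y neuroblastoma cells after 40 hr compound exposure at 37 °C. AC50 values derive from standard Hill modelling of qHTS concentration-response data.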
# [18] = Cell Viability - Renal Proximal Tubule (AID 545; active = well fitted curve in the direction sought with a large enough effect; an effect the other way counts as inactive or inconclusive;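 also: 0% = DMSO only and -100% = 100 µM tamoxifen; nearly all actives have a fitted effect of over 40% in size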); conditions: renal proximal tubule cells viability; activity change, negative = cytotoxicity: at 91.7 µM (top of the series)
# Outline: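 Luminescent ATP signal (CellTiter-Glo) served as the viability read-out after 40 hr compound exposure of freshly isolated rat proximal tubule cells at 37 °C. Concentration-dependent ATP loss was fitted with the Hill equation to give AC50.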
# [19] = Cell Viability - H-4-II-E (AID 543; active = well fitted curve in the direction sought with a large enough effect; an effect the other way counts as inactive or inconclusive; also: % is scaled to controls: 0 for no effect and ±100 for the full control effect; nearly all actives have a fitted effect of over 35% in size)
# Outline: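 Luminescent ATP signal (CellTiter-Glo) served as the viability read-out, with cytotoxicity seen as a concentration-dependent ATP drop. Cells were treated for 40 hours in complete medium. AC50 values derive from Hill-equation modelling.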
# Sequence of Cytochrome P450 1A2 (Homo sapiens) (P05177 whole entry, looked up): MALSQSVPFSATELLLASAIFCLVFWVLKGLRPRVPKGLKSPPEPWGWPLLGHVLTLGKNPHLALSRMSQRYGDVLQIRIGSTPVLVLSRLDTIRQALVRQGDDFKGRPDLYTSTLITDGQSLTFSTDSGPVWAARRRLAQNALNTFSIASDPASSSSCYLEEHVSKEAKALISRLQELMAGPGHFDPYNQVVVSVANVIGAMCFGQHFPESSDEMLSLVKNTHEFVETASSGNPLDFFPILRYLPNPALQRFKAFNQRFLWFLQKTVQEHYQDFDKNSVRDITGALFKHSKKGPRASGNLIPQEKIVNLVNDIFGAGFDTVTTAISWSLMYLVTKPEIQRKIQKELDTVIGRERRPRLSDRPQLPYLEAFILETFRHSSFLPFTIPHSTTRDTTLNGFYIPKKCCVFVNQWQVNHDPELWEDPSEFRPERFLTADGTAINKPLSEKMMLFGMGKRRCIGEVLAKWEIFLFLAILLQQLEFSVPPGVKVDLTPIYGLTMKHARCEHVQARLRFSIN
# Sequence of Glucocorticoid receptor (Homo sapiens) (P04150 whole entry, looked up, the tested form may be a part): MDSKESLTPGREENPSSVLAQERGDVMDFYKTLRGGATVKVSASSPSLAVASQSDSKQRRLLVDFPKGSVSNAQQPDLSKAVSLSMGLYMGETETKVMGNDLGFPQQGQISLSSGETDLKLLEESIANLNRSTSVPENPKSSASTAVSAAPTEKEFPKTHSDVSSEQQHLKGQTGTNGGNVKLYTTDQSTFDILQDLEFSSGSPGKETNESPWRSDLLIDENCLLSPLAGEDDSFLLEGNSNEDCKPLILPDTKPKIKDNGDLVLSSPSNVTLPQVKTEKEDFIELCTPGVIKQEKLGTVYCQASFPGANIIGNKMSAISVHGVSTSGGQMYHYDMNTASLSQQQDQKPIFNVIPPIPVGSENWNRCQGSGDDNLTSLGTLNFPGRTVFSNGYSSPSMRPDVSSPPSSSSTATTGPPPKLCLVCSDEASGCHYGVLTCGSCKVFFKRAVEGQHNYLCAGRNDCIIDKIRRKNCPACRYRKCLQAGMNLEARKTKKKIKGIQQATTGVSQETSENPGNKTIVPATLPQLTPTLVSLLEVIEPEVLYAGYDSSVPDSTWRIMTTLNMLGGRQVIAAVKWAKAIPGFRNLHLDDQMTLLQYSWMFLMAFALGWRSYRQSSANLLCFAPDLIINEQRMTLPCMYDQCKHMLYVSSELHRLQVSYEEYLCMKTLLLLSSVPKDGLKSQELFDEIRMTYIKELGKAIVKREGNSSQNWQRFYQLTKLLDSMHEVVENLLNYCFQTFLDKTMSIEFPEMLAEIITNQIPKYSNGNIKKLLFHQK
compound,measurement,setting,value
COc1ccc(OC)c(C(O)C(C)N)c1 (centres undefined),outcome,[1],inactive
same,"activity, negative = inhibition",[2],2.12% [at 17.2 µM]
same,Potency,[3],> 20.6 µM
CCCCCCC(C)(C)c1ccc([C@@H]2C[C@H](O)CC[C@H]2CCCO)c(O)c1,outcome,[1],inactive
same,"activity, negative = inhibition",[2],-25.8%
same,Potency,[3],> 46 µM
same,Potency,[4],> 46 µM
CN(N=O)c1ccc(O)c(O)c1,outcome,[1],inactive
same,Potency,[5],inactive
same,"activity change, negative = inhibition",[6],0.97%
same,Potency,[3],> 46 µM
same,Potency,[4],> 46 µM
CCCn1c(C)c(C(=O)c2ccc3ccccc3c2)c2ccccc21,outcome,[1],inactive
same,Potency,[5],6.31 µM (active)
same,"activity, negative = inhibition",[2],-13.9%
same,Potency,[3],> 46 µM
same,Potency,[4],> 46 µM
same,outcome,[7],inactive
NC(=O)COc1c(F)cc(SCCNS(=O)(=O)c2ccccc2)cc1F,outcome,[1],inactive
same,"activity change, negative = inhibition",[6],20.9%
same,Potency,[3],> 46 µM
same,Potency,[4],> 46 µM
same,outcome,[7],inactive
COC1=CC(=O)O[C@@H](/C=C/c2ccccc2)C1,Potency,[8],> 92 µM
same,Potency,[9],> 92 µM
same,Potency,[10],> 92 µM
same,Potency,[11],> 92 µM
same,Potency,[12],> 92 µM
same,Potency,[13],> 92 µM
same,outcome,[7],inactive
same,Potency,[14],inactive
same,Potency,[15],inactive
same,Potency,[16],inactive
same,Potency,[17],inactive
same,Potency,[18],inactive
Cc1cc(C)cc(C(=O)OC2C[C@H]3CC[C@@H](C2)N3C)c1 (some centres undefined),Potency,[3],> 46 µM
same,Potency,[4],> 46 µM
ClC=C(Cl)Cl,Potency,[8],> 92 µM
same,Potency,[9],> 92 µM
same,Potency,[10],> 92 µM
same,Potency,[11],> 92 µM
same,Potency,[12],> 92 µM
same,Potency,[13],> 92 µM
same,outcome,[7],inactive
same,Potency,[14],inactive
same,Potency,[15],inactive
same,Potency,[16],inactive
same,Potency,[19],inactive
same,Potency,[17],inactive
same,Potency,[18],inactive
ClCC1CO1 (centres undefined),Potency,[8],> 92 µM
same,Potency,[9],> 92 µM
same,Potency,[10],> 92 µM
same,Potency,[11],> 92 µM
same,Potency,[12],> 92 µM
same,Potency,[13],> 92 µM
same,outcome,[7],inactive
same,Potency,[14],inactive
same,Potency,[15],inactive
same,Potency,[16],inactive
same,Potency,[19],inactive
same,Potency,[17],inactive
same,Potency,[18],inactive
[O]=[Cd],Potency,[8],> 92 µM
same,Potency,[9],> 92 µM
same,Potency,[10],> 92 µM
same,Potency,[11],> 92 µM
same,Potency,[12],> 92 µM
same,Potency,[13],> 92 µM
same,Potency,[14],inactive
same,Potency,[15],inactive
same,Potency,[16],inactive
same,Potency,[19],inactive
same,Potency,[17],inactive
same,Potency,[18],inactive
CCN(CCCl)Cc1ccccc1Br,Potency,[5],15.8 µM (active)
same,"activity change, negative = inhibition",[6],-24.5%
same,Potency,[3],> 46 µM
same,Potency,[4],> 46 µM
COc1ccc2c(c1OC)C(=O)OC2C1c2cc3c(cc2CCN1C)OCO3 (centres undefined),Potency,[8],> 92 µM
same,Potency,[9],> 92 µM
same,Potency,[10],> 92 µM
same,Potency,[11],> 92 µM
same,Potency,[12],> 92 µM
same,Potency,[13],> 92 µM
same,outcome,[7],inactive
same,Potency,[14],inactive
same,Potency,[15],inactive
same,Potency,[16],inactive
same,Potency,[19],inactive
same,Potency,[17],inactive
same,Potency,[18],inactive
O=c1ccc2[nH]cc(C3=CCNCC3)c2[nH]1,Potency,[5],inactive
same,Potency,[3],> 46 µM
same,Potency,[4],> 46 µM
same,outcome,[7],inactive
Clc1ccccc1Cl,Potency,[8],> 92 µM
same,Potency,[9],> 92 µM
same,Potency,[10],> 92 µM
same,Potency,[11],> 92 µM
same,Potency,[12],> 92 µM
same,Potency,[13],> 92 µM
same,outcome,[7],inactive
same,Potency,[14],inactive
same,Potency,[15],inactive
same,Potency,[16],inactive
same,Potency,[19],inactive
same,Potency,[17],inactive
same,Potency,[18],inactive
O=[N+]([O-])c1ccc(F)c([N+](=O)[O-])c1,Potency,[8],59.9 µM (active)
same,Potency,[9],8.96 µM (active)
same,Potency,[11],46.1 µM (active)
same,Potency,[12],> 92 µM
same,Potency,[13],45.7 µM (active)
same,outcome,[7],inactive
same,"activity change, negative = cytotoxicity",[15],-151% (active)
same,Potency,[16],inactive
same,Potency,[17],25.1 µM (active)
CN1[C@@H]2CC[C@H]1CC(OC1c3ccccc3CCc3ccccc31)C2 (some centres undefined),Potency,[5],inactive
same,"activity change, negative = inhibition",[6],-67.9% [at 17.2 µM] (active)
same,"activity, negative = inhibition",[2],5.86% [at 17.2 µM]
same,Potency,[3],> 20.6 µM
same,Potency,[4],> 20.6 µM
same,outcome,[7],inactive
